# Pf growth 96h: P. falciparum growth inhibition at 96 hours. P. falciparum luciferase reporter growth, 96 h. Potency, µM (titrated, usually from 28.7 µM), for inactives: at the top dose activity change, negative = inhibition, most hits filed as inhibitors. 320,000 tested, 6.9% active. AID 504834; note: potency is the fitted concentration of half-maximal effect; % is set by controls: 0 for no effect and ±100 for the full control effect
#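 Cell-based qHTS: luciferase-tagged P. falciparum in erythrocytes (2% hematocrit, 0.05% parasitemia final) incubated with compounds for 96 hours, 37 C, 5% CO2; luciferase detection reagent then added and luminescence measured.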
# Shiga toxin inh: inhibitors of Shiga toxin in Vero cells; Vero cells, Shiga toxin protein synthesis inhibition reporter; inhibition, % at 38.7 µM; 290,000 tested, 9.2% active; AID 2315; in the data active = inhibition mostly above about 28%, no sharp cut-off; inactive = mostly below about 43%; note: 0% is about no effect
# FBPA Giardia inh: blocks Giardia fructose-bisphosphate aldolase activity; AID 2451; 290,000 tested, 0.71% active; purified Giardia FBPA; Potency, µM (doses to about 59.6 µM), for the others: at the top dose activity, negative = inhibition, usual class: inhibitors; note: potency is the fitted concentration of half-maximal effect; % is set by controls: 0 for no effect and ±100 for the full control effect; nearly all actives have a fitted effect of over 55% in size
# Target sequence (A8B2U2 whole entry, looked up): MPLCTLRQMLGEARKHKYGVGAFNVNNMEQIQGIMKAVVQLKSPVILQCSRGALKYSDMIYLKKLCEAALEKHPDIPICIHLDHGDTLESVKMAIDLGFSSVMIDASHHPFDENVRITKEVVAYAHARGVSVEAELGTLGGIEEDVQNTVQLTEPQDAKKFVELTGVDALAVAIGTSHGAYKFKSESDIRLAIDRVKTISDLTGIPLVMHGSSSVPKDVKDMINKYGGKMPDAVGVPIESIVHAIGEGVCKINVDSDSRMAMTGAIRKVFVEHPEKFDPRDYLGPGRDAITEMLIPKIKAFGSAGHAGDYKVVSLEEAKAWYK
#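 40 nM FBPA preincubated 10 min at RT with compound (up to 57.5 uM final), then substrate plus GAPDH/TPI/NAD/arsenate coupling and diaphorase/resazurin added. Fluorescence read after 20 min at RT, 525/598 nm.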
# Pf growth 48h: inhibits P. falciparum growth in the first generation, 48 h; Potency, µM (titrated, usually from 28.7 µM), for inactives: top-dose activity change, negative = inhibition, most hits filed as inhibitors; 310,000 tested, 5.9% active; P. falciparum luciferase growth in erythrocytes, 48 h; note: potency is the fitted concentration of half-maximal effect; % is set by controls: 0 for no effect and ±100 for the full control effect
#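 Luciferase-expressing parasites in RBCs, 2% Hct / 0.1% parasitemia final; RPMI 1640 + 0.5% Albumax; 37 C, 5% CO2, one generation; luminescence read-out, lower signal = inhibition.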
# CHX counter: counter-screen for Shiga toxin inhibitors: cycloheximide protein synthesis inhibition; AID 2314; max response, %; cell reporter, cycloheximide protein synthesis inhibition counterscreen; 300,000 tested, 12% active; in the data active = max response mostly above about 13%, no sharp cut-off; inactive = mostly below about 14%; note: read at 38.3 µM for the half of the compounds with a filed dose; 0% is about no effect
# NS1 function inh: inhibitors of influenza NS1 protein function. 270,000 tested, 0.4% active. AID 2326. Potency, µM (series often up to 46.1 µM), for inactives: top-dose activity, positive = more growth; calls by dose curve; note: potency is the fitted concentration of half-maximal effect; actives are rising curves; nearly all actives have a fitted effect of over 50% in size
#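 Compounds were scored for reversing the slow growth caused by influenza A NS1 in S. cerevisiae, measured by optical density at 600 nm. Assay medium contained 2% galactose at pH 6.0; NS1-free yeast of the same strain were the positive control.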
# * hit, by the source's call; i = inactive; ? = inconclusive; . = not tested or not shown; + = active, no number; [ ] = another dose, or the depositor's remark. Hits are enriched below; roughly 21% of the tested compounds scored in any of these assays. Unless noted, calls come from the whole dose curve; as a rule, active = well fitted curve in the direction sought with a large enough effect; inconclusive = small, poorly fitted or top-dose-only effect, or another doubt; inactive = no such curve, though single readings can be large; an effect the other way counts as inactive or inconclusive.
SMILES,Pf growth 96h,Shiga toxin inh,FBPA Giardia inh,Pf growth 48h,CHX counter,NS1 function inh
COCCN(C(=O)CCC(=O)Nc1ccccn1)C(C(=O)NCCC(C)C)c1ccc(F)cc1 (centres undefined),-21%,-5,4%,22%,-2,-12%
COc1ccc(N2CCN(C(=O)C3CC(O)CN3S(=O)(=O)c3ccc([N+](=O)[O-])cc3)CC2)cc1 (centres undefined),11%,-4,-8%,16%,-4,5%
CC(=O)NC12CC3CC(C1)CC(C(=O)N(C)CC(=O)Nc1cccc(F)c1)(C3)C2,8%,.,.,?,.,.
CCCC(O)(c1ccc(Cl)cc1)C(CN1CCOCC1)c1ccc(Cl)cc1 (centres undefined),28%,-8,?,1.9µM*,-8,1%
COc1ccc(C2c3c(ccc4ccccc34)Oc3ncn4nc(Cc5ccccc5)nc4c32)cc1OC (centres undefined),1.5µM*,-11,1%,1.7µM*,-1,0%
COc1ccc2nc(Nc3nc4cc5c(cc4s3)OCO5)sc2c1,-4%,64*,6%,-10%,23*,16%
CCOc1cc(S(=O)(=O)N2CCN(C(=O)c3ccco3)CC2)ccc1F,-4%,-6,18%,?,-2,-16%
COc1ccc(N2CCCC2)c(NC(=O)COc2ccccc2)c1,52%,-11,-15%,-18%,-3,-7%
Cc1ccc2c(COn3nnc4ccc(S(=O)(=O)N(C)C)cc43)cc(=O)oc2c1C,10µM*,-6,17%,4%,-2,-1%
C=C(C)COc1ccc2c(C)c(CCC(=O)N3C[C@H]4C[C@@H](C3)c3cccc(=O)n3C4)c(=O)oc2c1,2.6µM*,-5,-2%,?,-1,-15%
Cc1cc(NC(=O)c2c(F)c(F)c(F)c(F)c2F)no1,?,-14,3%,?,1,-2%
CCCC(O)(CCN1CCOCC1)c1ccc(Cl)cc1 (centres undefined),-14%,-8,-9%,-12%,1,6%
COc1ccc(-c2csc(NC(=O)c3ccccc3F)c2C(=O)O)cc1,?,59*,-26%,53%,36*,-70%
Cc1ccc2c(c1)COc1c3ccc(C(=O)NC(C)C)cc3nn1-2,34%,76*,5%,104%,35*,-9%
COc1ccccc1CCC(=O)Oc1ccccc1C#N,-22%,-17,.,12%,-3,3%
CCCCn1c(N)c(N(CC)C(=O)c2cc(CC)c(C)s2)c(=O)[nH]c1=O,9%,.,.,-21%,.,.
CC(C)Nc1nc(NC(C)C)nc(N(C)N)n1,3.7µM*,-9,9%,.,8,8%
Cc1cccc(OCC(=O)Nc2cc(C)ccc2O)c1,?,30*,-3%,12µM*,21*,-61%
CC(=O)Oc1ccc(/C=C/c2nc3ccccc3c(=O)o2)cc1,12µM*,-33,-4%,168%,-2,-9%
O=C(/C=C/c1cccs1)c1ccc(Br)cc1,?,31,.,-12%,40*,-10%
CCC(NC(=O)C1C2C=CC(C2)C1C(=O)O)c1ccc(C)cc1 (centres undefined),?,10,10%,-8%,-4,9%
Cc1ccc(NC(=O)C2CCN(S(C)(=O)=O)CC2)c(C)c1,?,-10,3%,-3%,-3,11%
OCc1ccccc1O[C@H]1OC(CO)C(O)C(O)C1O (some centres undefined),.,.,5%,.,.,.
CC(On1c(-c2ccccc2)nc2ccc(Cl)cc21)C(=O)O (centres undefined),15%,56*,-6%,14%,28*,0%
O=C(NCCSCc1ccc(Cl)cc1)c1cccs1,10µM*,-6,-4%,3.3µM*,9,-44%
SMILES,Pf growth 96h,Shiga toxin inh,FBPA Giardia inh,Pf growth 48h,CHX counter,NS1 function inh
C[CH2][Hg][S]c1ccccc1C(=O)O,1.2µM*,.,13µM*,1.9µM*,.,.
CCOc1ccc(C(=O)Nc2cnn(Cc3ccc(Cl)c(Cl)c3)c2)cc1,?,6,-11%,-3%,-1,-3%
COc1ccc(CNc2ccnc(-c3cccc(NS(C)(=O)=O)c3)n2)c(OC)c1,.,.,-10%,.,.,.
Cc1ccsc1/C=C1\SC(=S)N(CC2CCCO2)C1=O (centres undefined),1.3µM*,31,4%,27%,0,-2%
Cc1nn(C2CCS(=O)(=O)C2)c(C)c1CN(C)C(=O)c1cccc(Cl)c1 (centres undefined),12%,.,.,?,.,.
O=C(NC1CCOCC1)C1CCC(=O)N(Cc2cccc(C(F)(F)F)c2)C1 (centres undefined),80%,8,22%,15%,-2,8%
COc1ccc(CN2CC(=O)N3[C@H]4c5ccccc5OC[C@@H]4[C@H](c4ccccc4)[C@]3(C)C2=O)cc1,?,.,.,9.3µM*,.,.
O=C(CSc1n[nH]c(-c2cccnc2)n1)Nc1ccccc1,?,15,-10%,-21%,-1,-2%
Cc1ccc(O)c(NC(=O)c2onc(C)c2Cl)c1,-8%,66*,6%,12µM*,30*,-9%
CCc1ccc(NC(=O)Cn2nc(C(F)(F)F)c3c2CCC3)cc1,68%,14,0%,39%,-4,8%
COC(=O)CCC(=O)N1CCCC(CO)(Cc2ccccc2F)C1 (centres undefined),-7%,1,2%,10%,-1,-7%
c1ccc2c(c1)CC/C2=N/Nc1nc2ccccc2[nH]1,?,119*,-20%,2.6µM*,47*,.
COCCNC(=O)C(OC(=O)C1=Cc2ccccc2OC1)C(C)C (centres undefined),?,-8,1%,20%,2,1%
Cc1cccc(NC(=O)CCc2c(C)nn(-c3ccc(N4CCCCC4)nn3)c2C)c1,?,72*,8%,46%,41*,-19%
Cc1ccc(NC(=O)CSc2nc3c(c(=O)[nH]2)CCC3)c(C)c1,?,-12,.,20%,-10,0%
CC1CN(Cc2cc(=O)oc3cc(O)c(Cl)cc23)CC(C)O1 (centres undefined),-8%,-3,21%,11%,-5,-14%
COCCn1cnnc1SCC(=O)Nc1ccc(N2CCCCC2)cc1,37%,.,.,49%,.,.
CCOc1cc(C(=O)O/N=C(\N)c2ccccn2)cc(OCC)c1OCC,-17%,54*,18%,?,53*,-76%
Cc1ccc(SC(C)C(=O)Nc2ccccc2-c2ccccc2)cc1 (centres undefined),13µM*,-15,-12%,-18%,-2,-12%
Cc1cccc(-c2cc(N)n(-c3ccccc3)n2)c1,i,65*,-1%,335%,45*,.
C=C1CC[C@H](O)C/C1=C/C=C1\CCC[C@]2(C)[C@@H]([C@H](C)CCCC(C)(C)O)CC[C@@H]12,-24%,.,-1%,?,.,.
CN1CCN(c2ccnc(-c3ccc(N(C)C)cc3)n2)CC1,.,.,2%,.,.,.
CCCCOCCCNc1ncnc2c1[nH]c1ccccc12,.,-6,-4%,7.4µM*,-3,-22%

# From PubChem
